# Test results published in PubChem BioAssay (NCATS).
# Where “and” joins values, the source holds several entries; their conditions need not be identical. Equal values may be shown once. Inconclusive results are not listed. A call without a number means that no potency is given here. Calls of active or inactive are those of the source. Unless noted, calls follow the shape of the full dose curve.
# What was measured:
# [1] = molecular target: Peroxisome proliferator-activated receptor delta (Homo sapiens) (UniProt Q03181); assay: qHTS assay for small molecule agonists of peroxisome proliferator-activated receptor delta signaling (AID 588534)
# Peroxisome proliferator-activated receptor delta (Homo sapiens), sequence (Q03181 whole entry, looked up): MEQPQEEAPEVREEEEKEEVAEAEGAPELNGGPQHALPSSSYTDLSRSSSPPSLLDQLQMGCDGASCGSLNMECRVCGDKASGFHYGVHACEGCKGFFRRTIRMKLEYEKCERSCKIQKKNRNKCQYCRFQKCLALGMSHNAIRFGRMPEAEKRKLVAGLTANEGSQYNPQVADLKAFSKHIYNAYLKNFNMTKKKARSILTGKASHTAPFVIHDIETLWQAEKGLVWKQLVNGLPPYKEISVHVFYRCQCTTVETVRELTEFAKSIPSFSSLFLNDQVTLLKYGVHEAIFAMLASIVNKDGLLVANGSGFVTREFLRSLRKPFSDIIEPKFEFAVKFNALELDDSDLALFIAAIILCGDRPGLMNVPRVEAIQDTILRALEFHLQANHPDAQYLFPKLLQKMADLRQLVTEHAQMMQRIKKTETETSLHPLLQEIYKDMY
# In short: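 Reporter cells were plated and held 5 hrs at 37 C before compounds were added. After 18 hrs at 37 C, CCF4 dye was loaded for 2 hrs at RT and fluorescence measured.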
# [2] = qHTS for Inhibitors of the Functional Ribonucleoprotein Complex (vRNP) of Lassa (LASV) Arenavirus: LASV Primary Screen - GLuc reporter signal (AID 1347082; calls by dose curve; tested in HEK293 reporter line; also: series mostly up to about 57 µM; nearly all actives have a fitted effect of over 60% in size)
# [3] = qHTS for Inhibitors of the Functional Ribonucleoprotein Complex (vRNP) of Lassa (LASV) Arenavirus: Viability assay - alamar blue signal for LASV Primary Screen (AID 1347083; calls by dose curve; tested in HEK293 reporter line; also: series mostly up to about 57 µM; nearly all actives have a fitted effect of over 80% in size)
# [4] = qHTS for Inhibitors of the Functional Ribonucleoprotein Complex (vRNP) of Lymphocytic Choriomeningitis Arenaviruses (LCMV): Viability assay - alamar blue signal for LCMV Primary Screen (AID 1347085; calls by dose curve; tested in HEK293 reporter line; also: series mostly up to about 57 µM; nearly all actives have a fitted effect of over 80% in size)
# [5] = molecular target: Nucleoprotein (Lymphocytic choriomeningitis virus (strain Armstrong)) (UniProt P09992); assay: qHTS for Inhibitors of the Functional Ribonucleoprotein Complex (vRNP) of Lymphocytic Choriomeningitis Arenaviruses (LCMV): LCMV Primary Screen - GLuc reporter signal (AID 1347086); also: series mostly up to about 57 µM; nearly all actives have a fitted effect of over 70% in size
# Nucleoprotein (Lymphocytic choriomeningitis virus (strain Armstrong)), sequence (P09992 whole entry, looked up): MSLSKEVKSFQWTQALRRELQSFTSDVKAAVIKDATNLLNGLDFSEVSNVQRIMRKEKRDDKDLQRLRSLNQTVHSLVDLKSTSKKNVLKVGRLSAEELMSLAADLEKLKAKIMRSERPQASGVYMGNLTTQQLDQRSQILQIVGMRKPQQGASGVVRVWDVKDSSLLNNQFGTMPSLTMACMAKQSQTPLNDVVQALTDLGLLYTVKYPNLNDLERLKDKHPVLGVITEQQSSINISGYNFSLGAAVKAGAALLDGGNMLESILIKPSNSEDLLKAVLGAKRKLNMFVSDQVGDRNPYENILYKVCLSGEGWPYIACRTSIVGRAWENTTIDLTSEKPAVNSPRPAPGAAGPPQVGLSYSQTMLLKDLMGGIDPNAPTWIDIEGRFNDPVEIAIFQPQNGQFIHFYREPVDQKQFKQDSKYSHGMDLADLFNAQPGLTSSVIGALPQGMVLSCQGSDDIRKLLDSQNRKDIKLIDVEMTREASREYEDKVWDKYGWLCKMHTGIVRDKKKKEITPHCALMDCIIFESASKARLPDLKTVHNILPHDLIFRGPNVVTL
# [6] = molecular target: Cytochrome P450 3A4 (Homo sapiens) (UniProt P08684); assay: qHTS Assay for Inhibitors and Substrates of Cytochrome P450 3A4 (AID 884; active = well fitted curve in the direction sought with a large enough effect; an effect the other way counts as inactive or inconclusive; also: potency is read from the fitted curve at half-maximal effect; nearly all actives have a fitted effect of over 50% in size)
# Cytochrome P450 3A4 (Homo sapiens), sequence (P08684 whole entry, looked up): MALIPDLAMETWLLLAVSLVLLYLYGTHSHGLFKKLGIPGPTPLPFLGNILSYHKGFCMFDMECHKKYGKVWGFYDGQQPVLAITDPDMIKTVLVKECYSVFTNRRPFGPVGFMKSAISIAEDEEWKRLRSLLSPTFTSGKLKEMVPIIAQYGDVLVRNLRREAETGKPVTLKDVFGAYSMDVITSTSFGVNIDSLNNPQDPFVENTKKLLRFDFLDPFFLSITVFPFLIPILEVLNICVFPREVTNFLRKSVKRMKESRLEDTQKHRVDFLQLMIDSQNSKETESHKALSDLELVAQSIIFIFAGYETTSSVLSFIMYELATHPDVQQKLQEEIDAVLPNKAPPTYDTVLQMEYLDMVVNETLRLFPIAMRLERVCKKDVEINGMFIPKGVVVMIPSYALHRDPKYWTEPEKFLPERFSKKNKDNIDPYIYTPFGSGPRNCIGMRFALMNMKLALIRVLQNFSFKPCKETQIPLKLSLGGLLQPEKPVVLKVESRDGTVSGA
# In short: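 20 nM human CYP3A4 with 25 uM Luciferin-PPXE (at KM) in 200 mM KPO4, preincubated 10 min with compound; NADPH regeneration started a 60 min RT reaction. Luciferin detected by luminescence, normalized to 57 uM ketoconazole as full inhibition.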
# [7] = MultiTox-Fluor Cytotoxicity Assay - LYMP1-002 - Dead Cells (AID 960; active = well fitted curve in the direction sought with a large enough effect; an effect the other way counts as inactive or inconclusive; also: potency is read from the fitted curve at half-maximal effect; nearly all actives have a fitted effect of over 60% in size)
# In short: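 Acute cytotoxicity in a human lymphoblastoid line is scored as rising dead-cell protease signal after 16 hr exposure at 37 C, measured fluorometrically (485/520).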
# [8] = molecular target: Glucocorticoid receptor (Homo sapiens) (UniProt P04150); assay: qHTS assay for small molecule agonists of glucocorticoid receptor signaling (AID 588532; active = well fitted curve in the direction sought with a large enough effect in the signal ratio, with a control signal flat; the % refers to the signal ratio); conditions: HeLa MMTV-bla, beta-lactamase ratio, agonist, 18 h; stronger effect = higher value; percent of dexamethasone control, DMSO zero
# In short: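 Stimulation of a glucocorticoid response element-driven beta-lactamase gene was measured in HeLa cells. Responses were scaled between DMSO basal and 0.1 uM dexamethasone, then fitted for half-maximal stimulation.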
# [9] = molecular target: Peroxisome proliferator-activated receptor gamma (Homo sapiens) (UniProt P37231); assay: qHTS assay for small molecule antagonists of peroxisome proliferator-activated receptor gamma signaling (AID 588537; active = well fitted inhibition curve with a large enough effect in the signal ratio, with a control signal flat, not every such curve was filed as active; the % refers to the signal ratio; also: potency is read from the fitted curve at half-maximal effect)
# Peroxisome proliferator-activated receptor gamma (Homo sapiens), sequence (P37231 whole entry, looked up): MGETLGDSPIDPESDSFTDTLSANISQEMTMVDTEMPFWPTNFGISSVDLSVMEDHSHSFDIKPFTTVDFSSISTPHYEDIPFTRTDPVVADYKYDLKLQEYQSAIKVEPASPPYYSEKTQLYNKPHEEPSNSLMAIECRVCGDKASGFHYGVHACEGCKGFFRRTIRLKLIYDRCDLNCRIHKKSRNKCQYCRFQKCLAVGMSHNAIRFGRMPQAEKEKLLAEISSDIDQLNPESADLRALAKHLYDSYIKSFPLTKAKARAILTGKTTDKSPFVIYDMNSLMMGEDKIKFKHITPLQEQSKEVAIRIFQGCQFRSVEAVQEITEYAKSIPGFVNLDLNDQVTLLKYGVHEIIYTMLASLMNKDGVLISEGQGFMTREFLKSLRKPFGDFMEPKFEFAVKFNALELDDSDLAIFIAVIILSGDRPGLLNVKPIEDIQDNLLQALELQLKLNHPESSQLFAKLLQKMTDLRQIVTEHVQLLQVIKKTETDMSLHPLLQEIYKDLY
# In short: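 PPAR-gamma-UAS-bla HEK293 cells (3000/well, 1% charcoal/dextran-stripped FBS) were preincubated 6-6.5 h at 37 C, given titrated compounds, then stimulated with 50 nM rosiglitazone for 16 h. Beta-lactamase activity was read with CCF4 dye; IC50 came from Hill fits.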
# [10] = molecular target: Vitamin D3 receptor (Homo sapiens) (UniProt P11473); assay: qHTS assay for small molecule agonists of vitamin D receptor signaling (AID 588543)
# Vitamin D3 receptor (Homo sapiens), sequence (P11473 whole entry, looked up): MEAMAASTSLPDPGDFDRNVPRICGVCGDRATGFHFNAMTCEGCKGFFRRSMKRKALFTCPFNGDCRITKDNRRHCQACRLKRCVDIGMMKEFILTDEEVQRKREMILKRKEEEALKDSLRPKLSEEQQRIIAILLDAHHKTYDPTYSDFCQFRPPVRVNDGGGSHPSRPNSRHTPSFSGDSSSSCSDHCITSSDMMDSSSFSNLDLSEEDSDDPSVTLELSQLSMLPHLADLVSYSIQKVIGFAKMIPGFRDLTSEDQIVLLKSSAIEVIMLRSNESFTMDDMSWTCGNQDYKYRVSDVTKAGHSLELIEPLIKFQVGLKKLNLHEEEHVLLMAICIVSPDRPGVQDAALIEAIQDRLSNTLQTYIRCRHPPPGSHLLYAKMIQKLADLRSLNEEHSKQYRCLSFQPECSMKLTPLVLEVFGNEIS
# In short: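 Measured: β-lactamase reporter activity (CCF4, 405 nm excitation, 460/530 nm emission) in HEK293T VDR-UAS-bla cells after 16 h compound exposure at 37 °C. Normalization against 50 nM 1α,25-dihydroxyvitamin D3 and DMSO; Hill-fit EC50.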
# [11] = molecular target: Voltage-gated inwardly rectifying potassium channel KCNH2 (Homo sapiens) (UniProt Q12809); assay: qHTS Assay for Small Molecule Inhibitors of the Human hERG Channel Activity (AID 588834; active = well fitted curve in the direction sought with a large enough effect; an effect the other way counts as inactive or inconclusive;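 also: potency is read from the fitted curve at half-maximal effect; lower thallium flux fluorescence means stronger hERG block; nearly all actives have a fitted effect of over 50% in size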)
# In short: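 Blockade is seen as reduced FluxOR thallium-flux fluorescence in U2OS cells expressing hERG from a BacMam construct, in Opti-MEM with 2% FCS. Concentration-response data fitted to the Hill equation for AC50.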
# [12] = qHTS assay for small molecule agonists of the antioxidant response element (ARE) signaling pathway (AID 651741; active = well fitted activation curve with a large enough effect in the signal ratio; the % refers to the signal ratio; also: potency is read from the fitted curve at half-maximal effect)
# In short: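 ARE-bla HepG2 cells (beta-lactamase reporter under ARE control) were plated at 2,000 cells/well, preincubated 5 h at 37 C/5% CO2, then treated with DMSO-dissolved compounds for 16 h at 37 C; LiveBLAzer B/G FRET substrate added, fluorescence read after 2 h at room temperature.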
# [13] = qHTS assay for small molecule activators of the nuclear factor-kappa B (NF-kB) signaling pathway (AID 651749; active = well fitted activation curve with a large enough effect in the signal ratio; the % refers to the signal ratio; also: series mostly up to about 77 µM); conditions: NF-kB-bla ME-180 cells, beta-lactamase FRET ratio, 16 h; activation: stronger effect = higher value
# In short: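 ME-180 cells stably carrying a beta-lactamase reporter under an NF-kB response element were exposed to compound or DMSO vehicle for 16 hr at 37C, 5% CO2. Pathway activation was read by FRET, since reporter expression disrupts FRET.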
# [14] = qHTS assay for environmental chemicals that activate the Aryl hydrocarbon Receptor (AhR) signaling pathway (AID 651777; active = well fitted curve in the direction sought with a large enough effect; an effect the other way counts as inactive or inconclusive; also: nearly all actives have a fitted effect of over 15% in size); conditions: 1A2-DRE human hepatoma cells, luciferase, 24 h; activation: stronger effect = higher value
# In short: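 Measured luciferase activity, read 30 min after One-Glo addition at room temperature, from human hepatoma cells bearing a dioxin response element–CYP1A2 promoter reporter and exposed to compound for 24 hr at 37 C.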
# [15] = molecular target: Peroxisome proliferator-activated receptor alpha (Homo sapiens) (UniProt Q07869); assay: qHTS assay for small molecule agonists of the peroxisome proliferator-activated receptor alpha (PPARalpha) signaling pathway (AID 651778; active = well fitted curve in the direction sought with a large enough effect; an effect the other way counts as inactive or inconclusive); conditions: PathHunter PPARalpha complementation, chemiluminescence, 6 h; stronger effect = higher value
# Peroxisome proliferator-activated receptor alpha (Homo sapiens), sequence (Q07869 whole entry, looked up): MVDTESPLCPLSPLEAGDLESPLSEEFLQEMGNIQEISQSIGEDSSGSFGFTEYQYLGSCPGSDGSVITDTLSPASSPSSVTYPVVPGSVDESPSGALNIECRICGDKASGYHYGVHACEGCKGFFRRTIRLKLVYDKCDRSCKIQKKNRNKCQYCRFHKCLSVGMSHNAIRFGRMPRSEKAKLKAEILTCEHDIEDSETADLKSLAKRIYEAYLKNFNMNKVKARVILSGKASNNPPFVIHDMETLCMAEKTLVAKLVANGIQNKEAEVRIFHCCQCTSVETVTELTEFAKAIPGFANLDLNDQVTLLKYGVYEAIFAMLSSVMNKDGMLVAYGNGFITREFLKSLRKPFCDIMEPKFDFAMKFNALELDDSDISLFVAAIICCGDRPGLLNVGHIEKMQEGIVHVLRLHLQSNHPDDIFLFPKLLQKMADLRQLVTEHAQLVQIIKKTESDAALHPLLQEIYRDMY
# In short: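 Cells plated at 2,000/well and held overnight at 37 C, 5% CO2, then compound added by pin tool for 6 hr; after PathHunter detection reagent and 60 min at room temperature, chemiluminescence from enzyme complementation was read.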
# [16] = molecular target: Androgen receptor (Homo sapiens) (UniProt P10275); assay: qHTS assay for small molecule agonists of androgen receptor signaling (AID 588515; active = well fitted curve in the direction sought with a large enough effect in the signal ratio, with a control signal flat; the % refers to the signal ratio); conditions: AR-UAS-bla HEK293, beta-lactamase ratio, agonist 16 h; stronger effect = higher value
# Androgen receptor (Homo sapiens), sequence (P10275 whole entry, looked up): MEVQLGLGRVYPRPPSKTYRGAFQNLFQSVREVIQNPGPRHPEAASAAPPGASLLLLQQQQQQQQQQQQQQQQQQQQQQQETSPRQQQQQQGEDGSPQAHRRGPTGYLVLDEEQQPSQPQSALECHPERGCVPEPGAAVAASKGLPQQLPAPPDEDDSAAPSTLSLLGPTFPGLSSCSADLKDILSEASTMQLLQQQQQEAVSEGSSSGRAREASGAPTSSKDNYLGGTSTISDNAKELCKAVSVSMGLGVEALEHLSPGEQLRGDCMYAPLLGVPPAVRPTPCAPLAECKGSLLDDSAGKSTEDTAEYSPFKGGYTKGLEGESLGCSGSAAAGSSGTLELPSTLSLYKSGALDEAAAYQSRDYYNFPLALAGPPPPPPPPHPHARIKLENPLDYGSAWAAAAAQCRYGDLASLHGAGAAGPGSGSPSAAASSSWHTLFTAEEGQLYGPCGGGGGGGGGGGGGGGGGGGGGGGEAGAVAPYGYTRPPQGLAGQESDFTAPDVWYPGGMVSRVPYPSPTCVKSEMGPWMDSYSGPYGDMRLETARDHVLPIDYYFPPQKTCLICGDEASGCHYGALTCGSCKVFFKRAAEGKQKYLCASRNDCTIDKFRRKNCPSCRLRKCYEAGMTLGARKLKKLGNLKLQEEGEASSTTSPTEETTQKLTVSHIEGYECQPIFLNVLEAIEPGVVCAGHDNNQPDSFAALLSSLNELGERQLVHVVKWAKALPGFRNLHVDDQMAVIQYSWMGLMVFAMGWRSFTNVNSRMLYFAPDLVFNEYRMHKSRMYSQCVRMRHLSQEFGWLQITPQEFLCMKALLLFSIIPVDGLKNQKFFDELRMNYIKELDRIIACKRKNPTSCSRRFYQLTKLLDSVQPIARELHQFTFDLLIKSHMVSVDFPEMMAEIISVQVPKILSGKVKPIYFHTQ
# In short: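 EC50 and efficacy came from Hill fits of titrations (up to 92 uM) normalized to 30 nM R1881 as 100% and DMSO as 0%. Compound exposure was 16 h at 37 C on AR-UAS-bla HEK293 cells, with a 405/460/530 nm CCF4 fluorescence read.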
# [17] = molecular target: Androgen receptor (Homo sapiens) (UniProt P10275); assay: qHTS assay for small molecule antagonists of androgen receptor signaling (AID 588516; active = well fitted curve in the direction sought with a large enough effect in the signal ratio, with a control signal flat, not every such curve was filed as active; the % refers to the signal ratio)
# In short: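 Compounds tested in titration against 10 nM R1881 in AR-responsive bla reporter HEK 293 cells; CCF4 fluorescence (460/530 nm) after 16 h exposure gave IC50 and efficacy.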
# [18] = molecular target: Bile acid receptor (Homo sapiens) (UniProt Q96RI1); assay: qHTS assay for small molecule antagonists of farnesoid X receptor signaling (AID 588526)
# In short: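 Concentration-response titrations were fitted to the Hill equation for half-maximal inhibition and maximal response, with data normalised to 50 uM chenodeoxycholic acid and DMSO control wells. Cells: FXR-UAS-bla HEK293T, dialyzed FBS.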
# [19] = qHTS assay for small molecule antagonists of peroxisome proliferator-activated receptor delta signaling (AID 588535; active = well fitted inhibition curve with a large enough effect in the signal ratio, with a control signal flat, not every such curve was filed as active; the % refers to the signal ratio;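 as to max response: cells co-treated with a PPAR-delta agonist as stimulator during compound exposure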); conditions: HEK293T PPARd-UAS-bla, beta-lactamase FRET ratio, 18 h; 460 nm channel
# In short: (§1)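 GeneBLAzer PPAR-delta-UAS-bla HEK293T cells in medium with 2% charcoal/dextran FBS were preincubated 5 hrs at 37 C, then given compounds, incubated 18 hrs at 37 C, and read by CCF4 beta-lactamase fluorescence; IC50 from Hill fits.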
# [20] = molecular target: Peroxisome proliferator-activated receptor delta (Homo sapiens) (UniProt Q03181); assay: as above
# In short: as §1
# [21] = molecular target: Peroxisome proliferator-activated receptor gamma (Homo sapiens) (UniProt P37231); assay: qHTS assay for small molecule agonists of peroxisome proliferator-activated receptor gamma signaling (AID 588536; active = well fitted curve in the direction sought with a large enough effect in the signal ratio, with a control signal flat, not every such curve was filed as active; the % refers to the signal ratio)
# In short: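 HEK293 UAS-bla reporter line, 1% charcoal/dextran FBS; titration, 16 h, 37 C; CCF4 loading 2 h RT; fluorescence 460/530 nm. Normalized to rosiglitazone 2 uM = 100%, DMSO = 0%.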
# [22] = molecular target: Vitamin D3 receptor (Homo sapiens) (UniProt P11473); assay: qHTS assay for small molecule antagonists of vitamin D receptor signaling (AID 588541);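 also: receptor activated by calcitriol during compound treatment; series mostly up to about 77 µM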
# In short: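 VDR-UAS-bla HEK293T cells (2000/well, 2% charcoal-stripped FBS) were treated with titrated compounds plus 1-alpha,25-dihydroxyvitamin D3 (50 nM or 3 nM final) for 16 h at 37 C. CCF4 beta-lactamase fluorescence was read; Hill fits gave IC50.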
# [23] = qHTS assay for small molecule agonists of retinoid X receptor alpha signaling (AID 588544); conditions: HEK293T RXRa-UAS-bla, beta-lactamase reporter, 18 h; 530 nm emission
# [24] = molecular target: Retinoic acid receptor RXR-alpha (Homo sapiens) (UniProt P19793); assay: as above
# Retinoic acid receptor RXR-alpha (Homo sapiens), sequence (P19793 whole entry, looked up): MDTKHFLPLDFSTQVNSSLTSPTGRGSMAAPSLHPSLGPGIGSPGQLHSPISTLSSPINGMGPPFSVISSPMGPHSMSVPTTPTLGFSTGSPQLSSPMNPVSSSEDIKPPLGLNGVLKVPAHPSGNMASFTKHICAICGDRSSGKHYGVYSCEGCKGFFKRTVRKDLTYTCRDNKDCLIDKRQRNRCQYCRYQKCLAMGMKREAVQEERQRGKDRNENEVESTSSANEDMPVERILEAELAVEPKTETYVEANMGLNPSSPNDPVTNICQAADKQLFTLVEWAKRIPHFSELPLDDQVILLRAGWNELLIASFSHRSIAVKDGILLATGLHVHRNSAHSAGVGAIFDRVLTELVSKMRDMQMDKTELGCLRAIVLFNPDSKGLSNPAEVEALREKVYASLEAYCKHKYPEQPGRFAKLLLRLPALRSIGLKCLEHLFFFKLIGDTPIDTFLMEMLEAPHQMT
# [25] = molecular target: Thyroid hormone receptor beta (Homo sapiens) (UniProt P10828); assay: qHTS assay for small molecule agonists of thyroid hormone receptor beta signaling (AID 588545)
# Thyroid hormone receptor beta (Homo sapiens), sequence (P10828 whole entry, looked up): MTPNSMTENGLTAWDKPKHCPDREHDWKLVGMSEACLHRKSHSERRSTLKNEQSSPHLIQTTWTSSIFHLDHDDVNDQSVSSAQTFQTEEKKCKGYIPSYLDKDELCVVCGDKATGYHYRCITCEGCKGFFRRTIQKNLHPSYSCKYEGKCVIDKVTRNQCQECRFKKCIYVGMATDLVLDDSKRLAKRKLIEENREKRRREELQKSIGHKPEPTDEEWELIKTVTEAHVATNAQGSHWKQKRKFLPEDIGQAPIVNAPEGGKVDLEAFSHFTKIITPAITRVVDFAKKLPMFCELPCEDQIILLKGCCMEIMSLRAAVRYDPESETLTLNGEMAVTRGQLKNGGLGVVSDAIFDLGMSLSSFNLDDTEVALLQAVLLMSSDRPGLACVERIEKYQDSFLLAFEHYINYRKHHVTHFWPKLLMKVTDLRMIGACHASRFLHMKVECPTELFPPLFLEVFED
# In short: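 In this cell-based screen, titrated compounds act on HEK 293 cells held in medium with 2% charcoal/dextran FBS, NEAA and pyruvate for 18 hrs at 37 C. Responses are expressed relative to T3 (10 nM) as 100% and basal DMSO as 0%.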
# [26] = qHTS assay for small molecule antagonists of retinoid X receptor alpha signaling (AID 588546; active = well fitted inhibition curve with a large enough effect in the signal ratio, with a control signal flat, not every such curve was filed as active; the % refers to the signal ratio;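 also: cells stimulated with 9-cis-retinoic acid as agonist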); conditions: HEK293T RXRa-UAS-bla, beta-lactamase ratio, antagonist mode; measured here: W530 green channel, cytotoxicity proxy
# In short: (§2)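 Beta-lactamase reporter inhibition, read as CCF4 fluorescence ratio (ex 405, em 460/530 nm) after 2 h at RT. HEK293T UAS-bla cells, 2500/well, were stimulated with 9-cis-RA at 500 or 100 nM final alongside test compound for 18 h at 37 C.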
# [27] = molecular target: Retinoic acid receptor RXR-alpha (Homo sapiens) (UniProt P19793); assay: as above; conditions: HEK293T RXRa-UAS-bla, beta-lactamase ratio, antagonist mode
# In short: as §2
# [28] = molecular target: Thyroid hormone receptor beta (Homo sapiens) (UniProt P10828); assay: qHTS assay for small molecule antagonists of thyroid hormone receptor beta signaling (AID 588547; active = well fitted inhibition curve with a large enough effect in the signal ratio, with a control signal flat, not every such curve was filed as active; the % refers to the signal ratio;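 also: cells stimulated with 0.4 nM T3 agonist during compound exposure; series mostly up to about 77 µM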); conditions: TR-UAS-bla HEK293, beta-lactamase ratio, antagonist mode, 18 h
# In short: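 TR-UAS-bla GripTite HEK293 cells in 2% charcoal/dextran FBS medium were preincubated 4 h at 37 C, given compound (0.59 nM to 92 uM) plus 0.4 nM T3 (final) for 18 h, then CCF4 for 2 h at RT; Hill fit gave IC50.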
# [29] = qHTS assay for small molecule agonists of the antioxidant response element (ARE) signaling pathway measured by Nrf2-dependant transcriptional activity (AID 720636; active = well fitted curve in the direction sought with a large enough effect in the repeat runs; an effect the other way counts as inactive or inconclusive;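 also: HepG2 cells with an ARE-driven luciferase reporter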)
# In short: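 In HepG2 cells engineered with an Nrf2-responsive luciferase gene, ARE induction was quantified as luminescence after 16 hr compound treatment at 37 C.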
# [30] = qHTS assay for small molecule agonists of the antioxidant response element (ARE) signaling pathway measured by Nrf2-dependant transcriptional activity - cell viability counter screen (AID 720653; active = well fitted curve in the direction sought with a large enough effect in the repeat runs; an effect the other way counts as inactive or inconclusive); conditions: ARE-bla HepG2 viability, CellTiter-Glo ATP luminescence, 16 h; max response: stronger effect = lower value
# In short: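 ARE-bla HepG2 cells (2,000/well) rested 5 hrs at 37C/5% CO2, then exposed to compounds in DMSO for 16 hrs. Viability was read in the same wells as intracellular ATP by luminescence, 30 min at room temperature after reagent addition.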
# [31] = qHTS assay for cell viability of HEK293 cells (AID 743288; active = well fitted curve in the direction sought with a large enough effect; an effect the other way counts as inactive or inconclusive; also: nearly all actives have a fitted effect of over 50% in size); conditions: ATP luminescence (CellTiter-Glo), 18 h; max response: stronger effect = lower value
# In short: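 Luminescent ATP quantitation served as the viability read-out. Cells (parental HEK293, 2,000/well) received compounds after at least 5 h at 37 C and were exposed for 18 h before a 30 min room-temperature reagent step.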
# [32] = qHTS assay for cell viability of the p53RE-bla HCT-116 cell line (AID 743292; active = well fitted curve in the direction sought with a large enough effect; an effect the other way counts as inactive or inconclusive; also: nearly all actives have a fitted effect of over 55% in size)
# In short: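 Intracellular ATP of p53RE-bla HCT-116 cells measured by luciferase luminescence following 16 h compound incubation at 37 C; DMSO-only wells served as vehicle controls.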
# [33] = molecular target: Nuclear receptor subfamily 1 group I member 2 (Rattus norvegicus) (UniProt Q9R1A7); assay: qHTS assay for small molecule activators of the rat pregnane X receptor (rPXR) signaling pathway (AID 651751; call rule not given here); conditions: rPXR reporter cells, luciferase (One-Glo), 24 h
# [34] = qHTS assay for small molecule activators of the human pregnane X receptor (PXR) signaling pathway (AID 720659; call rule not given here)
smiles,measurement,setting,value
CC/C=C\CCOC(=O)c1ccccc1O,Potency,[1],inactive
same,Potency,[2],inactive
same,Potency,[3],inactive
same,Potency,[4],inactive
same,Potency,[5],inactive
c1ccc(Nc2cccc3ccccc23)cc1,Potency,[6],31.6 µM (active)
same,Potency,[7],31.6 µM (active)
same,activation,[8],4.55% (inactive)
same,Potency,[9],39.8 µM (active) and 44.7 µM (active)
same,Potency,[10],inactive
same,Potency,[11],28.2 µM (active)
same,Potency,[12],42.2 µM (active) and 24.3 µM (active)
same,activation,[13],-0.293% (inactive)
same,activation,[14],4.97% (inactive)
same,max response,[15],-0.23% (inactive)
same,Potency,[2],inactive
same,Potency,[3],inactive
same,Potency,[4],inactive
same,Potency,[5],inactive
Cc1ccc(C)c2ccccc12,activation,[16],26.3% (inactive)
same,outcome,[17],inactive
same,Potency,[18],inactive
same,Potency,[1],inactive
same,max response,[19],22.6%
same,outcome,[20],inactive
same,outcome,[21],inactive
same,outcome,[22],inactive
same,Potency,[10],inactive
same,max response,[23],-18.4%
same,outcome,[24],inactive
same,Potency,[25],inactive
same,max response,[26],-5.36%
same,max response,[27],3.54% (inactive)
same,activity change % (negative = inhibition),[28],-0.662% (inactive)
same,Potency,[12],inactive
same,activation,[14],1.38% (inactive)
same,max response,[15],-1.64% (inactive)
same,Potency,[29],inactive
same,max response,[30],-14.6% (inactive)
same,max response,[31],-1.65% (inactive)
same,outcome,[32],inactive
same,Potency,[2],inactive
same,Potency,[3],inactive
same,Potency,[4],inactive
same,Potency,[5],inactive
same,max response,[33],-3.33% (inactive)
same,outcome,[34],inactive
